# ± gives the standard deviation.
# T1: HaloTag-ATRX ADD domain (163-292)
# T1 chain: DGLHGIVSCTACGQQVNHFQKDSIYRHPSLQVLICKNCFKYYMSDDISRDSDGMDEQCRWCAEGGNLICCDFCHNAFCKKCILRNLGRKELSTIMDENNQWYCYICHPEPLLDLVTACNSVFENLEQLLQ
# Experiments:
# Experiment in all cases: peptide microarray binding signal (635 nm), min-max normalized on array (fraction of array maximum); higher = stronger binding
# Conditions in all cases: peptide region: H3 1-13
# [1] = molecular target: T1, HaloTag-ATRX ADD domain (163-292)
# Protocol: (§1)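 Histone 13-mer peptides were synthesized as cellulose conjugates with a C-terminal 20-atom PEG linker and printed in triplicate on nitrocellulose. The sequence given is the unmodified backbone; PTMs (Kme1/2/3, Kac, Sph/Tph, Rme/Rme2a/Rme2s, Rcit) are listed in the label and the 'peptide modifications' condition. Slides were probed at 4 °C for 1 h with biotin-labelled (HQ)5-HaloTag reader fusions (ATRX-ADD, ING2-PHD) then streptavidin-Alexa647, or with rabbit histone antibodies then anti-rabbit Alexa647. The mean 635 nm signal of the triplicate spots was scaled 0-1 between the lowest and highest values on each array.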
# [2] = molecular target: HaloTag-ING2 PHD (mouse Ing2 200-280)
# Protocol: as §1
# [3] = molecular target: anti-H3K4me3 antibody ab8580
# Protocol: as §1
# [4] = molecular target: anti-H3K9me3 antibody ab8898
# Protocol: as §1
# [5] = peptide modifications: H3R8me1 H3K9me3, binder concentration: 1:2,000 dilution
# [6] = peptide modifications: H3R8me1 H3K9me3, binder concentration: 1:10,000 dilution
# [7] = peptide modifications: H3R8me2s, binder concentration: 1:2,000 dilution
# [8] = peptide modifications: H3R8me2s, binder concentration: 1:10,000 dilution
# [9] = peptide modifications: H3R8me2a H3K9me3, binder concentration: 1:2,000 dilution
# [10] = peptide modifications: H3R8me2a H3K9me3, binder concentration: 1:10,000 dilution
# [11] = peptide modifications: H3S10ph, binder concentration: 1:2,000 dilution
# [12] = peptide modifications: H3S10ph, binder concentration: 1:10,000 dilution
# [13] = peptide modifications: H3R8me1, binder concentration: 1:2,000 dilution
# [14] = peptide modifications: H3R8me1, binder concentration: 1:10,000 dilution
# [15] = peptide modifications: H3R8me2s H3K9me2, binder concentration: 1:2,000 dilution
# [16] = peptide modifications: H3R8me2s H3K9me2, binder concentration: 1:10,000 dilution
# [17] = peptide modifications: H3R8me1 H3K9ac, binder concentration: 1:2,000 dilution
# [18] = peptide modifications: H3R8me1 H3K9ac, binder concentration: 1:10,000 dilution
# [19] = peptide modifications: H3T3ph H3K4ac, binder concentration: 1:2,000 dilution
# [20] = peptide modifications: H3T3ph H3K4ac, binder concentration: 1:10,000 dilution
# [21] = peptide modifications: H3R8cit, binder concentration: 1:2,000 dilution
# [22] = peptide modifications: H3R8cit, binder concentration: 1:10,000 dilution
# [23] = peptide modifications: H3R8me2a H3K9ac, binder concentration: 1:2,000 dilution
# [24] = peptide modifications: H3R8me2a H3K9ac, binder concentration: 1:10,000 dilution
binder,measurement,setting,value
ARTKQTARKSTGG [H3 1-13 A R T K Q T A Rme Kme3 S T G G],peptide microarray binding signal,"[1]; peptide modifications: H3R8me1 H3K9me3, binder concentration: 50 nM",0.398 ± 0.0051
same,peptide microarray binding signal,"[1]; peptide modifications: H3R8me1 H3K9me3, binder concentration: 500 nM",0.396 ± 0.0076
same,peptide microarray binding signal,"[2]; peptide modifications: H3R8me1 H3K9me3, binder concentration: 10 nM",0.0338 ± 0.011
same,peptide microarray binding signal,"[2]; peptide modifications: H3R8me1 H3K9me3, binder concentration: 100 nM",0.0759 ± 0.034
same,peptide microarray binding signal,[3]; [5],0.0426 ± 0.012
same,peptide microarray binding signal,[3]; [6],0.0253 ± 0.013
same,peptide microarray binding signal,[4]; [5],0.258 ± 0.015
same,peptide microarray binding signal,[4]; [6],0.171 ± 0.017
ARTKQTARKSTGG [H3 1-13 A R T K Q T A Rme2s K S T G G],peptide microarray binding signal,"[1]; peptide modifications: H3R8me2s, binder concentration: 50 nM",0.007899 ± 6.4e-05
same,peptide microarray binding signal,"[1]; peptide modifications: H3R8me2s, binder concentration: 500 nM",0.0258 ± 0.00046
same,peptide microarray binding signal,"[2]; peptide modifications: H3R8me2s, binder concentration: 10 nM",0.0129 ± 0.00049
same,peptide microarray binding signal,"[2]; peptide modifications: H3R8me2s, binder concentration: 100 nM",0.0364 ± 0.027
same,peptide microarray binding signal,[3]; [7],0.00759 ± 0.0043
same,peptide microarray binding signal,[3]; [8],0.00302 ± 0.00087
same,peptide microarray binding signal,[4]; [7],0.0037 ± 0.00057
same,peptide microarray binding signal,[4]; [8],0.00254 ± 0.00038
ARTKQTARKSTGG [H3 1-13 A R T K Q T A Rme2a Kme3 S T G G],peptide microarray binding signal,"[1]; peptide modifications: H3R8me2a H3K9me3, binder concentration: 50 nM",0.955 ± 0.067
same,peptide microarray binding signal,"[1]; peptide modifications: H3R8me2a H3K9me3, binder concentration: 500 nM",0.905 ± 0.038
same,peptide microarray binding signal,"[2]; peptide modifications: H3R8me2a H3K9me3, binder concentration: 10 nM",0.126 ± 0.042
same,peptide microarray binding signal,"[2]; peptide modifications: H3R8me2a H3K9me3, binder concentration: 100 nM",0.201 ± 0.059
same,peptide microarray binding signal,[3]; [9],0.0701 ± 0.02
same,peptide microarray binding signal,[3]; [10],0.0416 ± 0.019
same,peptide microarray binding signal,[4]; [9],0.458 ± 0.13
same,peptide microarray binding signal,[4]; [10],0.309 ± 0.082
ARTKQTARKSTGG [H3 1-13 A R T K Q T A R K Sph T G G],peptide microarray binding signal,"[1]; peptide modifications: H3S10ph, binder concentration: 50 nM",0.00508 ± 8.1e-05
same,peptide microarray binding signal,"[1]; peptide modifications: H3S10ph, binder concentration: 500 nM",0.013 ± 0.00036
same,peptide microarray binding signal,"[2]; peptide modifications: H3S10ph, binder concentration: 10 nM",0.00233 ± 2.7e-05
same,peptide microarray binding signal,"[2]; peptide modifications: H3S10ph, binder concentration: 100 nM",0.0243 ± 0.00098
same,peptide microarray binding signal,[3]; [11],0.000321 ± 3.3e-06
same,peptide microarray binding signal,[3]; [12],0.000514 ± 5.5e-06
same,peptide microarray binding signal,[4]; [11],0.000362 ± 1.3e-05
same,peptide microarray binding signal,[4]; [12],0.000288
ARTKQTARKSTGG [H3 1-13 A R T K Q T A Rme K S T G G],peptide microarray binding signal,"[1]; peptide modifications: H3R8me1, binder concentration: 50 nM",0.00875 ± 0.0009
same,peptide microarray binding signal,"[1]; peptide modifications: H3R8me1, binder concentration: 500 nM",0.0184 ± 0.00056
same,peptide microarray binding signal,"[2]; peptide modifications: H3R8me1, binder concentration: 10 nM",0.005013 ± 5e-05
same,peptide microarray binding signal,"[2]; peptide modifications: H3R8me1, binder concentration: 100 nM",0.0155 ± 0.0047
same,peptide microarray binding signal,[3]; [13],0.000717 ± 4.6e-05
same,peptide microarray binding signal,[3]; [14],0.000685 ± 2.6e-05
same,peptide microarray binding signal,[4]; [13],0.00071 ± 4.4e-05
same,peptide microarray binding signal,[4]; [14],0.000519 ± 5.6e-06
ARTKQTARKSTGG [H3 1-13 A R T K Q T A Rme2s Kme2 S T G G],peptide microarray binding signal,"[1]; peptide modifications: H3R8me2s H3K9me2, binder concentration: 50 nM",0.0108 ± 0.00034
same,peptide microarray binding signal,"[1]; peptide modifications: H3R8me2s H3K9me2, binder concentration: 500 nM",0.0202 ± 0.00096
same,peptide microarray binding signal,"[2]; peptide modifications: H3R8me2s H3K9me2, binder concentration: 10 nM",0.0292 ± 0.0027
same,peptide microarray binding signal,"[2]; peptide modifications: H3R8me2s H3K9me2, binder concentration: 100 nM",0.049 ± 0.0084
same,peptide microarray binding signal,[3]; [15],0.00447 ± 0.00012
same,peptide microarray binding signal,[3]; [16],0.00451 ± 0.00027
same,peptide microarray binding signal,[4]; [15],0.00805 ± 0.0035
same,peptide microarray binding signal,[4]; [16],0.0049 ± 0.00019
ARTKQTARKSTGG [H3 1-13 A R T K Q T A Rme Kac S T G G],peptide microarray binding signal,"[1]; peptide modifications: H3R8me1 H3K9ac, binder concentration: 50 nM",0.00721 ± 8e-05
same,peptide microarray binding signal,"[1]; peptide modifications: H3R8me1 H3K9ac, binder concentration: 500 nM",0.0187 ± 0.0017
same,peptide microarray binding signal,"[2]; peptide modifications: H3R8me1 H3K9ac, binder concentration: 10 nM",0.0141 ± 0.00051
same,peptide microarray binding signal,"[2]; peptide modifications: H3R8me1 H3K9ac, binder concentration: 100 nM",0.0352 ± 0.0065
same,peptide microarray binding signal,[3]; [17],0.00179 ± 0.00022
same,peptide microarray binding signal,[3]; [18],0.000628 ± 6.7e-06
same,peptide microarray binding signal,[4]; [17],0.00122 ± 4.2e-05
same,peptide microarray binding signal,[4]; [18],0.000807 ± 1.5e-05
ARTKQTARKSTGG [H3 1-13 A R Tph Kac Q T A R K S T G G],peptide microarray binding signal,"[1]; peptide modifications: H3T3ph H3K4ac, binder concentration: 50 nM",0.00699 ± 0.00027
same,peptide microarray binding signal,"[1]; peptide modifications: H3T3ph H3K4ac, binder concentration: 500 nM",0.0189 ± 0.0052
same,peptide microarray binding signal,"[2]; peptide modifications: H3T3ph H3K4ac, binder concentration: 10 nM",0.01 ± 0.0027
same,peptide microarray binding signal,"[2]; peptide modifications: H3T3ph H3K4ac, binder concentration: 100 nM",0.024 ± 0.0049
same,peptide microarray binding signal,[3]; [19],0.00177 ± 0.0002
same,peptide microarray binding signal,[3]; [20],0.00325 ± 0.0004
same,peptide microarray binding signal,[4]; [19],0.00104 ± 0.00017
same,peptide microarray binding signal,[4]; [20],0.00156 ± 0.00017
ARTKQTARKSTGG [H3 1-13 A R T K Q T A Rcit K S T G G],peptide microarray binding signal,"[1]; peptide modifications: H3R8cit, binder concentration: 50 nM",0.00727 ± 0.00022
same,peptide microarray binding signal,"[1]; peptide modifications: H3R8cit, binder concentration: 500 nM",0.0196 ± 0.0019
same,peptide microarray binding signal,"[2]; peptide modifications: H3R8cit, binder concentration: 10 nM",0.0125 ± 0.004
same,peptide microarray binding signal,"[2]; peptide modifications: H3R8cit, binder concentration: 100 nM",0.0291 ± 0.013
same,peptide microarray binding signal,[3]; [21],0.000359 ± 9.7e-06
same,peptide microarray binding signal,[3]; [22],0.000456 ± 9.9e-06
same,peptide microarray binding signal,[4]; [21],0.000785 ± 7.6e-05
same,peptide microarray binding signal,[4]; [22],0.000404 ± 4.4e-06
ARTKQTARKSTGG [H3 1-13 A R T K Q T A Rme2a Kac S T G G],peptide microarray binding signal,"[1]; peptide modifications: H3R8me2a H3K9ac, binder concentration: 50 nM",0.0172 ± 0.00041
same,peptide microarray binding signal,"[1]; peptide modifications: H3R8me2a H3K9ac, binder concentration: 500 nM",0.0506 ± 0.0025
same,peptide microarray binding signal,"[2]; peptide modifications: H3R8me2a H3K9ac, binder concentration: 10 nM",0.0458 ± 0.0028
same,peptide microarray binding signal,"[2]; peptide modifications: H3R8me2a H3K9ac, binder concentration: 100 nM",0.0544 ± 0.012
same,peptide microarray binding signal,[3]; [23],0.00338 ± 0.00042
same,peptide microarray binding signal,[3]; [24],0.00285 ± 0.00048
same,peptide microarray binding signal,[4]; [23],0.00364 ± 0.00047
same,peptide microarray binding signal,[4]; [24],0.00179 ± 4.5e-05

# Source: the supplement of paper PMC4022240
